One may read the inhibition as the change of the read-out against control, counted positive when it falls.

The structures appear in SMILES notation. Screen size: about 290,000 compounds; about 11,000 (3.8%) were called active. Shown is part of a subset that was picked to be rich in actives. Values without a mark were called inactive.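 The calls were made as follows: active = mean replicate inhibition above about 79%, with every replicate also reaching it (limit read from the data); inconclusive = only one of the two criteria met; inactive = mean below limit and not every replicate reaching it.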

FAD-linked sulfhydryl oxidase ALR (Homo sapiens), sequence (P55789 whole entry, looked up): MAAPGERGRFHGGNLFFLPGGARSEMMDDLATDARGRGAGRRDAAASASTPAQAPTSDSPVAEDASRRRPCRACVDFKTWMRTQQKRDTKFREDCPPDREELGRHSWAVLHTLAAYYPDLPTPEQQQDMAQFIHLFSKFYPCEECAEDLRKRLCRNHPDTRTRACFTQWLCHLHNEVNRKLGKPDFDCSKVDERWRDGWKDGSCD

The assay has as its target FAD-linked sulfhydryl oxidase ALR (Homo sapiens) (UniProt P55789). The assay is described as follows: inhibitors of human ALR sulfhydryl oxidase, primary screen, biochemical, H2O2 detection, HRP-luminol luminescence, single point (AID 485317). Particulars: purified ALR, DTT oxidation, stronger effect = higher value, concentration not given here.
Turning to `Nc1c(-c2ccccc2)nnn1Cc1ccccc1`, the inhibition is -6.35%. For `CCOC(=O)c1sc(NC(=O)CSc2n[nH]c(CC)n2)nc1C`, the inhibition was -1.87%. Regarding `O=C(CN1CCCC1)N1CCN(c2ccccc2)CC1`, the inhibition was 23.5%. With `CCc1ccc(NC(=O)Cn2ncn3c(cc4ccccc43)c2=O)cc1`, the inhibition is 3.26%. Then `CCN(CCCNC(=O)CCn1c(=O)[nH]c2ccsc2c1=O)c1ccccc1`, with 99.3% (active); and `COc1ccc(C(=NN)c2ccc(OC)cc2)cc1`, with 0.931%.

As for `COc1cc(/C=N/O)cc(Br)c1OS(=O)(=O)c1ccc(C)cc1`, the inhibition was -15%. On to `NC(=O)c1ccccc1NC(=O)c1ccccc1F`, for which the inhibition is 0.399%. Then `COc1ccc(C(=O)CSc2n[nH]c(N)n2)cc1`, with -11%.

For `O=C(COc1ccccc1Cl)N1N=C(c2cccs2)CC1c1ccco1` (configuration not stated), the inhibition is 12.6%. In the case of `Cc1cc(C(=O)NC2CC(C)(C)Cc3c2cnn3-c2ccccc2)n[nH]1` (configuration not stated), the inhibition is 92.1% (active). The value for `O=C(/C=C/c1ccccc1)c1ccoc1` was 13.2%; that for `Cc1cccc(C)c1Nc1nnc(SCC(=O)NCCCN2CCCC2=O)s1` was 3.02%; that for `Cc1cccc(-n2cnc(C(=O)NNC(=S)Nc3ccccc3)c2)n1` was 47.8%.

Take `CCOC(=O)C1=C(COC(=O)[C@H](C)NS(=O)(=O)c2ccccc2F)NC(=O)NC1C` (some centres not stated): the inhibition is -1.62%.

In the case of `Cc1ccccc1C(=O)NCC(c1ccco1)N1CCc2ccccc21` (configuration not stated), the inhibition is 27%. `Cc1cc(C)n(-c2ccc(C(=O)O)cc2[N+](=O)[O-])n1`: the inhibition is -3.49%. `Cc1cc(N/N=C/c2ccccc2F)c2ccccc2n1`: the inhibition was 98.4% (active). Then `O=C(CCSc1ccccc1)N1CCN(c2ccccc2F)CC1`, with -13.1%. Consider `O=C(CN1CCOc2ccccc21)N1CCC(Cc2ccccc2)CC1`, for which the inhibition is 98.1% (active). On to `O=C(Nc1ccccc1-c1nc2ccccc2[nH]c1=O)c1cccs1`, for which the inhibition was 1.37%. As for `CN1C=CC=C/C1=C1\SC(=S)N(Cc2ccccc2)C1=O`, the inhibition is -1.3%. Turning to `O=S(=O)(O)Oc1c[nH]c2ccccc12`, the inhibition is -3.63%. Then `COc1ccccc1C1C2=C(COC2=O)Nc2cc3c(cc21)OCO3` (configuration not stated), with 97.9% (active); and `O=C(CC(=O)N/N=C\c1ccc(F)cc1)NCCc1ccccc1`, with 38.6%; and `CC1CCCCC1NC(=O)CSc1nnc(-c2ccncc2)n1CCCN(C)C` (configuration not stated), with -3.25%.

As for `Cc1noc(C)c1COc1ccccc1C(=O)N(C)CC(=O)Nc1cccc(F)c1`, the inhibition is -3.03%. Regarding `COc1cc(-c2n[nH]c(=S)n2Cc2ccccc2)cc(OC)c1OC`, the inhibition was 68.8%. Consider `COc1ccccc1C(=O)Nc1ccc(Nc2ccccc2)cc1`, for which the inhibition is -2.18%. Then `O=C(CN1C(=O)NC2(CCCC2)C1=O)OCCOc1ccc(F)cc1`, with -0.86%; and `Cc1cccc(Nc2ccccc2C(=O)NCc2ccco2)c1C`, with 98.6% (active); and `O=C(CN1CCN(c2ccccc2O)CC1)NC(=O)NCc1ccccc1`, with 13.1%. Regarding `Cn1sc(NC(=O)c2ccccc2)nc1=O`, the inhibition was 88.6% (active). The value for `CCOc1cc(N2CCOCC2)c(OCC)cc1NC(=O)COc1cccc(Cl)c1` was -15.1%; that for `Cc1nnsc1C(=O)Nc1cccc(Cl)c1C` was -1.48%; that for `O=C(CCCOc1ccccc1)NNC(=O)c1ccc(Cl)cc1` was 3.44%. The value for `CC1=NNC(=O)C1CCC(=O)N/N=C\c1ccc(Cl)c(Cl)c1` (configuration not stated) was 56.7%; that for `COc1ccccc1CNC(=O)COC(=O)c1cccs1` was 20.2%; that for `O=C(CCl)NNc1nc(-c2ccccc2)c2cc(Cl)ccc2n1` was 58.6%.

With `O=C1COc2ccc(C(=O)COC(=O)CCOc3ccccc3)cc2N1`, the inhibition was -1.49%. For `CN(c1ccccc1)c1ccc(/C=c2\s/c(=C(/C#N)C(=O)C(C)(C)C)n(Cc3ccco3)c2=O)cc1`, the inhibition was -25.2%. For `CCOC(=O)[C@H]1[C@H]2COc3cc(OC)ccc3[C@@H]2N2C(=O)CN(Cc3ccc(Cl)cc3)C(=O)[C@@]12C`, the inhibition is -2.14%. Then `Cn1cccc1C(=O)NNC(=O)COc1ccc(Br)cc1`, with -4.16%; and `c1ccc(Nc2nc(N3CCOCC3)c3ccccc3n2)cc1`, with 48.8%; and `COc1ccc(NC2CCCN(C(=O)c3ccncc3)C2)cc1` (configuration not stated), with 95.8% (active). Then `Cc1ccc(-c2cc(C(=O)N/N=C/C=C/c3ccco3)c3ccccc3n2)cc1C`, with -5.26%; and `O=C(COC(=O)/C=C/c1cccc(Cl)c1)NCc1cccs1`, with -15.2%.

`CCN(CC)C(=O)CSC(Nc1cccc(F)c1)=C(C#N)C#N`: the inhibition is 98.8% (active).

Consider `O=C(COC(=O)C1CCCO1)Nc1nc(-c2ccc(F)cc2)cs1` (configuration not stated), for which the inhibition was -4.39%. The value for `CCN(CC)CCCSc1nc2ccccc2s1` was -9.41%; that for `CCOC(=O)N1CCN(CC(=O)Nc2cc(C)nn2-c2nc3ccccc3s2)CC1` was 7.49%. For the compound `O=C1c2ccccc2C(=O)N1CCC#Cc1ccc2cc(C3(O)CCCCC3)oc(=O)c2c1`, the inhibition is -19.8%.

On to `C=CCn1c(CSc2nc3ccccc3s2)nnc1SCC(=O)NCc1ccco1`, for which the inhibition was 60.8%.

Turning to `Cc1cc(/C=N/n2cnnc2)c(C)n1-c1cccc(C(=O)O)c1`, the inhibition was 2.1%. The value for `CN(C)c1ccc(/C=N/N(Cc2ccccc2)c2ccccc2)cc1` was -4.17%; that for `C[C@H](OC(=O)n1ccnc1)[C@@H]1O[C@@]2(C)CCC[C@@H]1O2` was 4.53%; that for `CCOc1cc(/C=C2\SC(N3CCCCC3)=NC2=O)ccc1O` was 85.2% (active).

`OCCn1c(-c2ccccc2)csc1=Nc1ccccc1`: the inhibition was 99% (active). In the case of `O=C(c1ccco1)N1CCN=C1SCc1cccc(Cl)c1`, the inhibition is 96.8% (active). For `COc1cccc(NC(=O)CN2CCN(CC(=O)Nc3ccccc3Cl)CC2)c1`, the inhibition is -2.36%. Then `O=C(/C=C(O)/C=C/c1ccc(O)cc1)/C=C/c1ccc(O)cc1`, with -0.191%; and `O=C(OCc1nc2ccccc2[nH]1)C1CCCCC1`, with 0.03%. The value for `COC(=O)c1c(-c2ccc(C)cc2)csc1N` was 97.8% (active). Turning to `OCC(O)CN(c1ccccc1)c1ccccc1` (configuration not stated), the inhibition was 99% (active).

As to `CCOC(=O)c1cc(Sc2ccccc2N)cc(C(=O)OCC)n1`, the inhibition is -11.9%. Then `CCC(CO)Oc1cc(NCc2ccccc2)c2ncn(C3CCCC3)c2c1` (configuration not stated), with 15.4%. On to `COc1ccc(N2CCN(C(=O)/C(C#N)=C/c3ccccc3)CC2)cc1`, for which the inhibition is 33.6%.

The values are drawn from PubChem BioAssay AID485317 (Broad Institute, 2010).
